# About 520 (0.26%) of roughly 200,000 compounds were called active. This is one part of a sample in which actives are shown more often than they occur. Unmarked numbers belong to inactive results. No stated cut-off is given here; in the data, active means activation above about 23%; inactive means the rest.
# Molecular target: Peroxisome proliferator-activated receptor gamma (Homo sapiens) (UniProt P37231)
# Assay: PPARgamma agonists recruiting SRC-3 coactivator, primary screen, biochemical (AID 731);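 further: 0% = DMSO and 100% = reference agonist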
# Conditions: biochemical PPARgamma/SRC-3 coactivator recruitment assay; at 8 µM; hits give high values
# Peroxisome proliferator-activated receptor gamma (Homo sapiens), sequence (P37231 whole entry, looked up): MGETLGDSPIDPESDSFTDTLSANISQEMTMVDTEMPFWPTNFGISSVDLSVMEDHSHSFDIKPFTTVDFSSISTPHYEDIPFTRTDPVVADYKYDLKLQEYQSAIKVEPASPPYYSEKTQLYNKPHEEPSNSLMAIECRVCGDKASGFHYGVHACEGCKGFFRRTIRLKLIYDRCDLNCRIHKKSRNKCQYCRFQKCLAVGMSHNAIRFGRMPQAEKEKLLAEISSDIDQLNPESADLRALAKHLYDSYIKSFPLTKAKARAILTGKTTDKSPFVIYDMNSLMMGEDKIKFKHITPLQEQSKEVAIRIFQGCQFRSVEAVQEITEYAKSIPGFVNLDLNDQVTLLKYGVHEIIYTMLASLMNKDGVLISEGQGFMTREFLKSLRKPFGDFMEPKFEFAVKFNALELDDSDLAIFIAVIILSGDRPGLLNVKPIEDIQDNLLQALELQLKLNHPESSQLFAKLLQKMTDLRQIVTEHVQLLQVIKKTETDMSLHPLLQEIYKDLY
row,SMILES,activation
1,O=C(Nc1ccc2c(c1)CCC2)c1ccc(Br)s1,0.47%
2,COc1cc(NS(=O)(=O)c2ccc(NC(=O)CN3C(=O)c4ccccc4C3=O)cc2)ncn1,4.24%
3,N#C/C(=C(\O)C(F)(F)F)c1nnc2n1CCCCC2,-0.75%
4,CNc1ccc(NC(C)=O)cc1[N+](=O)[O-],-3.86%
5,CC(C)C(c1nnnn1C(C)(C)C)N1CCN(Cc2cccnc2)CC1 (stereo not given),4.42%
6,Cc1nc2ccccn2c1C(=O)NN=C1CCN(C)CC1,-4.87%
7,CN1CCC(OC(=O)COc2ccc(Cl)cc2Cl)CC1,-2.65%
8,CC(=O)c1sc2nc(SCC(=O)N3CCCCC3)[nH]c(=O)c2c1C,32.9% (active)
9,CCN(CC)CCCNC(=O)CCc1ccccc1,4%
10,N#Cc1c(-c2ccc(F)cc2)cc(C2CC2)nc1SCC(=O)c1cccs1,-1.78%
11,Cc1nc(N2CCOCC2)c2c(C)c(C(=O)Nc3ccc(C(F)(F)F)cc3)sc2n1,6.42%
12,Cc1cc(C)c2nc(N3CCCC3)c(C#N)cc2c1,-3.43%
13,CN(C)c1ccc(C(=S)N2CCN(C(=S)Nc3ccc(Cl)cc3)CC2)cc1,2.08%
14,COc1cc(CNCCN(C)C)ccc1OCc1c(F)cccc1Cl,2.34%
15,O=C(C1CCN(C2CCN(Cc3ccc4cc(F)ccc4n3)CC2)CC1)N1CCCC1,3.24%
16,CCc1ccc(C(=O)OCC(=O)Nc2cccc(S(=O)(=O)NC3=NCCCCC3)c2)cc1,-1.75%
17,CCOc1ccc(/C=N/NC(=O)C(C)Sc2ccccn2)cc1OCC (stereo not given),4.85%
18,Cc1ccc(-c2nc(C)sc2CC(=O)O)cc1,1.18%
19,CC(=O)N1CC(C)c2scc(C)[n+]2-c2ccccc21 (stereo not given),0.84%
20,CC(=O)c1ccc(-n2nnnc2SCC(=O)N2CCN(C(=O)c3ccco3)CC2)cc1,0.9%

row,SMILES,activation
1,CCOc1ccc(NC(=O)CSc2ncnc3c2sc2ccccc23)cc1,23.1% (active)
2,CCOc1ccc(Br)cc1S(=O)(=O)Nc1cccc(S(=O)(=O)N(CC)CC)c1,-0.46%
3,C=CCNC(=O)CSc1nc2sc(C)c(C)c2c(=O)[nH]1,-3.68%
4,CN(C)c1ccc(N/C=C/C(=O)C(F)(F)F)cc1,23.6% (active)
5,CC(=O)n1cc([C@@H]2C=C(C(=O)N3CCN(Cc4ccc5c(c4)OCO5)CC3)O[C@H](OCc3ccc(CO)cc3)C2)c2ccccc21,-1.58%
6,CCc1nnc(NS(=O)(=O)c2ccc(NS(=O)(=O)c3ccccc3)cc2)s1,-4.6%
7,COc1ccc(C2CC(c3ccccc3)=NN2C(=O)COC(=O)COc2ccccc2)cc1 (stereo not given),-0.96%
8,Cc1ccccc1C1=N/C(=C/c2cccnc2)C(=O)O1,5.51%
9,Cn1nnnc1SCC(=O)Nc1nc2ccccc2s1,-4.08%
10,COc1ccc(-c2nnco2)cc1OC,-2.7%
11,NS(=O)(=O)c1cc(C(=O)NCCOc2ccccc2)c(Cl)cc1Cl,-1.64%
12,O=C(O)COc1ccc(/C=N/O)cc1Br,3.92%
13,Cn1cc(-c2ccccc2)cc(C#N)c1=O,1.51%
14,COc1ccc(-c2nnc3ccc(SCc4ccccc4)nn23)cc1,3.96%
15,COc1cc(C(=S)N2CCOCC2)cc(OC)c1OC(=O)c1cc([N+](=O)[O-])c(C)c([N+](=O)[O-])c1,27.4% (active)
16,CCn1c(=O)cc(SCC(=O)NCc2ccc3c(c2)OCO3)c2ccccc21,31.8% (active)
17,CCOC(=O)c1c(C)nc2c(c1C)c(=O)oc1ccccc12,15.5%
18,C/C(=N/NC(=O)C1COc2ccccc2O1)c1ccco1 (stereo not given),-2.9%
19,COc1ccc(/C=N/Nc2ncnc3sc4c(c23)CCCC4)cc1O,-0.73%
20,O=C(OCc1cc(Cl)ccc1OC(F)F)c1cccnc1,0.24%

row,SMILES,activation
1,O=C(CCc1nnc(CCCCc2ccccc2)o1)NC(c1cccnc1)C(F)(F)F (stereo not given),0.98%
2,CC(C)[C@H](NC(=O)c1ccc(F)cc1)C(=O)OCC(=O)NC(=O)c1cccn1C,1.86%
3,Cc1cccc(OCc2ccc(C(=O)Nc3ccc(F)cc3)cc2)c1,-4.26%
4,Cc1ccc(CN(C)CC(=O)Nc2cccc([N+](=O)[O-])c2)o1,-1.37%
5,CN1CCN(c2ccc(S(=O)(=O)Nc3ccccc3)cc2[N+](=O)[O-])CC1,8.11%
6,O=[N+]([O-])c1ccc(Sc2n[nH]c(-c3ccco3)n2)nc1,2.58%
7,O=C(N/C(=C\c1ccc(F)cc1)C(=O)N1CCCCCC1)c1ccccc1,2.6%
8,CCC1(CC)NC(=O)N(CC(=O)OCC(=O)Nc2ccc(C(F)(F)F)cc2)C1=O,-5.07%
9,Cc1c(Cc2ccccc2)c(=O)oc2cc(OCC(N)=O)ccc12,1.07%
10,CC(=O)NS(=O)(=O)c1ccc(NC(=O)C2C3C=CC(C3)C2C(=O)O)cc1 (stereo not given),0.92%
11,CC(=O)c1ccc(S(=O)(=O)N2CCN(c3nc4c(C)c(C)ccc4cc3C#N)CC2)cc1,56.6% (active)
12,COCCNC(=O)CCCn1c(=O)c2ccccc2n(Cc2cccc([N+](=O)[O-])c2)c1=O,2.44%
13,O=C(NCc1ccco1)c1cc(-c2cccnc2)nc2ccc(Cl)cc12,7.42%
14,CCCOc1ccc(N/C=C/C(=O)C(C)(C)C)cc1,0.22%
15,[O-][n+]1onc2c1CCc1[nH]c(-c3ccccc3)nc1-2,0.76%
16,CN(C)c1nnnn1-c1ccc(Cl)cc1,-1.68%
17,COc1cc(C(=S)N2CCOCC2)cc(OC)c1OC(=O)c1cc([N+](=O)[O-])cc([N+](=O)[O-])c1,1.22%
18,CCN(/N=C/c1ccc(N(C)C)cc1)c1nc2ccccc2[nH]1,16.6%
19,Cc1ccc(Cl)cc1NC(=O)C1CCN(S(C)(=O)=O)CC1,-1.48%
20,CCc1ccc(NC(=O)C(=O)N/N=C(\C)CC(=O)NCCOC)cc1,0.12%

# Source: PubChem BioAssay AID731 (The Scripps Research Institute Molecular Screening Center, 2007)
